# Measured values from the supplement of paper PMC10037445.
# The full ranking holds about 2,900 compounds; the median of “NF-kB SEAP reporter activity, fold change vs agonist alone” is about 0.99, and the highest 2% start at about 2.6. The entries come from a sample that favours the highest values as a whole.
# How the values were obtained:
# [1] = test system: RAW-Dual; test: NF-kB SEAP reporter activity, fold change vs agonist alone; cytotoxicity flag (confluency mask): not cytotoxic; higher = enhanced NF-kB activity
# Procedure, shortened: (§1)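 Library stock was pin-tooled at 50 nL into 384-well plates of RAW-Dual macrophages (50,000 cells/well, DMEM), followed 1 h later by a PRR agonist, and the cells were kept at 37 °C, 5% CO2. Supernatant collected after 20 hours was read for IRF by QuantiLuc luminescence and for NF-κB by QuantiBlue absorbance at 620 nm. Reporter activity is fold change over agonist-alone wells, and a well counted as cytotoxic when its IncuCyte confluency was below 70% of agonist controls in both mask sets.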
# [2] = test system: RAW-Dual; test: NF-kB SEAP reporter activity, fold change vs agonist alone; higher = enhanced NF-kB activity
# Procedure, shortened: as §1
# [3] = test system: RAW-Dual; test: NF-kB SEAP reporter activity, fold change vs agonist alone; cytotoxicity flag (confluency mask): cytotoxic (confluency <70% of control); higher = enhanced NF-kB activity
# Procedure, shortened: as §1
# [4] = agonist: ODN 1826 (TLR9) 0.5 ug/mL
# [5] = agonist: Pam2CSK4 (TLR2/6) 0.1 ug/mL
# [6] = agonist: Pam3CSK4 (TLR2/1) 0.1 ug/mL
# [7] = library stock concentration (final ~1000-fold dilution): 10 mM, cytotoxicity flag (confluency mask): not cytotoxic, agonist: MPLA (TLR4) […]
# [8] = library stock concentration (final ~1000-fold dilution): 10 mM, cytotoxicity flag (confluency mask): not cytotoxic, agonist: Imiquimod (TLR7) […]
compound,measurement,setting,value
CC(NC(=O)C(NC(=O)OCc1ccccc1)C(C)C)C(=O)NC(CC(=O)O)C(=O)CF (configuration not stated) (library stock concentration (final ~1000-fold dilution): 10 mM),NF-kB SEAP reporter activity,[1]; agonist: LPS (TLR4) 0.1 ug/mL,1.23
same,NF-kB SEAP reporter activity,[1]; [4],0.939
same,NF-kB SEAP reporter activity,[1]; [5],0.948
same,NF-kB SEAP reporter activity,[1]; [6],1.03
CCCC1CC(C(=O)NC(C(C)Cl)C2OC(SC)C(O)C(O)C2O)N(C)C1.Cl.O (configuration not stated) (library stock concentration (final ~1000-fold dilution): 10 mM),NF-kB SEAP reporter activity,[1]; agonist: LPS (TLR4) 0.1 ug/mL,1.29
same,NF-kB SEAP reporter activity,[1]; [4],0.918
same,NF-kB SEAP reporter activity,[1]; [5],0.831
same,NF-kB SEAP reporter activity,[1]; [6],0.973
CCCC1CC(C(=O)NC(C(C)Cl)C2OC(SC)C(O)C(O)C2O)N(C)C1.Cl.O (configuration not stated),NF-kB SEAP reporter activity,[2]; [7],1.07
O=C(Nc1cccc(Br)c1)c1cccc(S(=O)(=O)N2CCCCCC2)c1,NF-kB SEAP reporter activity,[2]; [8],1.56
same,NF-kB SEAP reporter activity,[2]; [7],1.26
C/C(=N\NC(=O)c1cccc(S(=O)(=O)N2CCOCC2)c1)c1cc(Cl)ccc1O,NF-kB SEAP reporter activity,[2]; [8],1.53
same,NF-kB SEAP reporter activity,[2]; [7],1.65
C/C(=N\NC(=O)c1cccc(S(=O)(=O)N2CCOCC2)c1)c1cc(Cl)ccc1O (library stock concentration (final ~1000-fold dilution): 10 mM),NF-kB SEAP reporter activity,[1]; agonist: LPS (TLR4) 0.1 ug/mL,2.6
same,NF-kB SEAP reporter activity,[1]; [4],1.9
same,NF-kB SEAP reporter activity,[1]; [5],1.52
same,NF-kB SEAP reporter activity,[1]; [6],2.48
O=C(Nc1cccc(Br)c1)c1cccc(S(=O)(=O)N2CCCCCC2)c1 (library stock concentration (final ~1000-fold dilution): 10 mM),NF-kB SEAP reporter activity,[1]; agonist: LPS (TLR4) 0.1 ug/mL,0.803
same,NF-kB SEAP reporter activity,[1]; [4],1.79
same,NF-kB SEAP reporter activity,[1]; [5],1.02
same,NF-kB SEAP reporter activity,[1]; [6],0.939
O=C(O)CCn1c2c(c3ccccc31)CC(NS(=O)(=O)c1ccc(F)cc1)CC2 (configuration not stated) (library stock concentration (final ~1000-fold dilution): 10 mM),NF-kB SEAP reporter activity,[1]; agonist: LPS (TLR4) 0.1 ug/mL,1.07
same,NF-kB SEAP reporter activity,[1]; [4],0.99
same,NF-kB SEAP reporter activity,[1]; [5],1.13
same,NF-kB SEAP reporter activity,[1]; [6],1.07
O=C(O)CCn1c2c(c3ccccc31)CC(NS(=O)(=O)c1ccc(F)cc1)CC2 (configuration not stated),NF-kB SEAP reporter activity,[2]; [7],1.07
COc1cc(C=CC(=O)CC(=O)C=Cc2ccc(O)c(OC)c2)ccc1O (library stock concentration (final ~1000-fold dilution): 100 mM),NF-kB SEAP reporter activity,[1]; agonist: LPS (TLR4) 0.1 ug/mL,0.303
same,NF-kB SEAP reporter activity,[1]; [4],0.197
same,NF-kB SEAP reporter activity,[1]; [5],0.13
same,NF-kB SEAP reporter activity,[1]; [6],0.242
COc1cc(/C=C/C(=O)O)ccc1O,NF-kB SEAP reporter activity,[2]; [8],0.903
same,NF-kB SEAP reporter activity,[2]; [7],1.09
COc1ccc(/C=C/C(=O)O)cc1OC,NF-kB SEAP reporter activity,[2]; [8],0.805
same,NF-kB SEAP reporter activity,[2]; [7],1.05
COc1cc(/C=C/C(=O)O)ccc1O (library stock concentration (final ~1000-fold dilution): 10 mM),NF-kB SEAP reporter activity,[1]; agonist: LPS (TLR4) 0.1 ug/mL,1.16
same,NF-kB SEAP reporter activity,[1]; [4],1.12
same,NF-kB SEAP reporter activity,[1]; [5],1.17
same,NF-kB SEAP reporter activity,[1]; [6],1.04
COc1ccc(C=Cc2cc(OC)c(OC)c(OC)c2)cc1OP(=O)(O)O (library stock concentration (final ~1000-fold dilution): 10 mM water),NF-kB SEAP reporter activity,[3]; agonist: LPS (TLR4) 0.1 ug/mL,5.99
same,NF-kB SEAP reporter activity,[3]; [4],2.48
same,NF-kB SEAP reporter activity,[3]; [5],2.34
same,NF-kB SEAP reporter activity,[3]; [6],2.65
COc1cc(C=CC(=O)CC(=O)C=Cc2ccc(O)c(OC)c2)ccc1O,NF-kB SEAP reporter activity,"[2]; library stock concentration (final ~1000-fold dilution): 100 mM, cytotoxicity flag (confluency mask): not cytotoxic, agonist: Imiquimod (TLR7) […]",0.155
same,NF-kB SEAP reporter activity,"[2]; library stock concentration (final ~1000-fold dilution): 100 mM, cytotoxicity flag (confluency mask): not cytotoxic, agonist: MPLA (TLR4) […]",0.257
COc1ccc(/C=C\c2cc(OC)c(OC)c(OC)c2)cc1O (library stock concentration (final ~1000-fold dilution): 10 mM),NF-kB SEAP reporter activity,[1]; agonist: LPS (TLR4) 0.1 ug/mL,4.68
same,NF-kB SEAP reporter activity,[1]; [4],2.84
same,NF-kB SEAP reporter activity,[1]; [5],1.69
same,NF-kB SEAP reporter activity,[1]; [6],2.62
COc1ccc(/C=C\c2cc(OC)c(OC)c(OC)c2)cc1O,NF-kB SEAP reporter activity,[2]; [8],1.63
same,NF-kB SEAP reporter activity,[2]; [7],2.07
COc1ccc(C=Cc2cc(OC)c(OC)c(OC)c2)cc1OP(=O)(O)O,NF-kB SEAP reporter activity,"[2]; library stock concentration (final ~1000-fold dilution): 10 mM water, cytotoxicity flag (confluency mask): cytotoxic (confluency <70% of control), agonist: Imiquimod (TLR7) […]",1.67
same,NF-kB SEAP reporter activity,"[2]; library stock concentration (final ~1000-fold dilution): 10 mM water, cytotoxicity flag (confluency mask): cytotoxic (confluency <70% of control), agonist: MPLA (TLR4) […]",2.09
COc1ccc(C(=O)C=Cc2cc(OC)c(OC)c(OC)c2)cc1OC,NF-kB SEAP reporter activity,"[2]; library stock concentration (final ~1000-fold dilution): 20 mM, cytotoxicity flag (confluency mask): cytotoxic (confluency <70% of control), agonist: Imiquimod (TLR7) […]",0.192
same,NF-kB SEAP reporter activity,"[2]; library stock concentration (final ~1000-fold dilution): 20 mM, cytotoxicity flag (confluency mask): cytotoxic (confluency <70% of control), agonist: MPLA (TLR4) […]",0.302
COc1ccc(C(=O)C=Cc2cc(OC)c(OC)c(OC)c2)cc1OC (library stock concentration (final ~1000-fold dilution): 20 mM),NF-kB SEAP reporter activity,[3]; agonist: LPS (TLR4) 0.1 ug/mL,0.326
same,NF-kB SEAP reporter activity,[3]; [4],0.215
same,NF-kB SEAP reporter activity,[3]; [5],0.0975
same,NF-kB SEAP reporter activity,[3]; [6],0.176
COc1ccc(/C=C/C(=O)O)cc1OC (library stock concentration (final ~1000-fold dilution): 10 mM),NF-kB SEAP reporter activity,[1]; agonist: LPS (TLR4) 0.1 ug/mL,1.43
same,NF-kB SEAP reporter activity,[1]; [4],1.15
same,NF-kB SEAP reporter activity,[1]; [5],1.15
same,NF-kB SEAP reporter activity,[1]; [6],1.14
